# High-throughput results from PubChem BioAssay.
# Shown are actives, neighbours in structure and some others; about 17% of the full set was active somewhere.
# TDP1 cell noCPT: qHTS for Inhibitors of human tyrosyl-DNA phosphodiesterase 1 (TDP1): qHTS in cells in absence of CPT; Potency, µM (highest dose often 46.2 µM), most hits filed as inhibitors; AID 686978, 2013; hit rate 15% among 420,000; DT40 Tdp1-/- hTDP1 cells, no CPT, ATP luminescence, 48 h; further: nearly all actives have a fitted effect of over 55% in size
#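 A cellular qHTS used chicken DT40 cells lacking endogenous Tdp1 but carrying stably transfected human TDP1. Compounds were applied without camptothecin, and cell growth kinetics were judged by ATP-dependent luminescence after ≥48 hr.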
# ATXN2 expr inh: reduces ATXN2 reporter expression in HEK-293 cells; hit rate 0.72% among 360,000; Potency, µM (highest dose often 57 µM), usual class: inhibitors; HEK-293 ATXN2-luciferase reporter, luminescence, 24 h; further: nearly all actives have a fitted effect of over 55% in size
#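 ATXN2-luciferase reporter cells (luciferase flanked by upstream and downstream ATXN2 gene portions) were treated 24 h at 37 °C with compounds at up to 57 uM. SteadyGlo luminescence gave expression; GF-AFC fluorescence gave viability.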
# HepG2 viability: kills HepG2 cells in TGF-b inhibitor counter-screen; hit rate 0.76% among 410,000; HepG2 CAGA-GFP viability, ATP luminescence, 18 h; AID 588856; Potency, µM (highest dose often 46.1 µM), usual class: cytotoxic
#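 CellTiter-Glo luminescence gave cytotoxicity after 18 hours at 37 degrees C. The cells were HepG2 CAGA-GFP in 1% FBS DMEM, stimulated with 500 pg/mL TGF-beta after compound addition. %Activity was normalised to no-cell wells (complete cell-killing) and DMSO (no toxicity), and curves were fitted and classified.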
# TDP1 cell CPT: DT40-hTDP1 cell growth loss with CPT. chicken DT40 Tdp1-/-;hTDP1 cells + 20 nM CPT, ATP luminescence, 48 h. Potency, µM (doses to about 46.2 µM), hits mostly inhibitors. hit rate 12% among 420,000; further: nearly all actives have a fitted effect of over 55% in size
#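 Chicken DT40 Tdp1-/- cells stably complemented with human TDP1 were seeded at 400 cells/well in medium containing 20 nM camptothecin, exposed to pin-transferred compounds, and grown at 37 °C for at least 48 hr. Viability was read as ATP luminescence.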
# TGFb inhibitor: inhibitors of TGF-b signaling | AID 588855 | Potency, µM (titrated, usually from 46.1 µM), hits mostly inhibitors | HepG2 CAGA-GFP TGF-b/SMAD3 reporter, GFP fluorescence, 18 h; TGF-beta stimulated, 500 pg/mL final | hit rate 1.2% among 410,000; further: nearly all actives have a fitted effect of over 65% in size
#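 HEPG2 CAGA-GFP, 1000 cells/well; 2 h settle, 37 C; cpd via pin tool; TGF-b 500 pg/mL final; 18 h, 37 C; GFP imaging ex488/em500-530; %Activity normalised to -TGF-b and +DMSO controls; CRC fit, curve class.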
# S2 tox: cell viability loss in ATXN counter-screen; S2 cells (HEK-293 line with an ATXN2-luciferase reporter) viability, CellTiter-Fluor protease fluorescence, 24 h; Potency, µM (doses to about 56.7 µM), actives largely listed as cytotoxic; hit rate 0.49% among 400,000; AID 651635; further: nearly all actives have a fitted effect of over 40% in size
# Numbers stand for hits; n = inactive; u = inconclusive; x = no result given; [ ] = remark or other dose. The call rests on the fitted dose curve; in most records, active means well fitted curve in the direction sought with a large enough effect; inconclusive means small, poorly fitted or top-dose-only effect, or another doubt; inactive means no such curve, though single readings can be large; an effect the other way counts as inactive or inconclusive.
SMILES,TDP1 cell noCPT,ATXN2 expr inh,HepG2 viability,TDP1 cell CPT,TGFb inhibitor,S2 tox
CC(=O)N1CCC[C@@]2(CCN(c3ncccn3)C2)C1,n,x,x,n,x,x
Cc1ccc(Nc2nc3ccccc3s2)c(C)c1,u,n,n,u,n,n
COc1ccc(OC)c(-n2c(Cn3c(-c4ccccn4)nc4ccccc43)n[nH]c2=S)c1,n,x,n,n,n,n
FC(F)(F)c1ccnc(Sc2n[nH]c(C(F)(F)F)n2)c1,u,n,n,n,n,n
COc1ccc(C2=NN(C(=O)c3cccs3)C(c3ccccc3O)C2)cc1 (stereo not given),u,x,n,u,12.6µM,u
Cc1ccc(CN2CCN(Cc3ccccc3C(F)(F)F)CC2)cc1,u,u,n,u,n,u
Cc1ccc(Cl)cc1NC(=O)C(=O)NCC(c1cccnc1)N1CCc2ccccc21 (stereo not given),13µM,x,n,13µM,u,x
Cc1ccc(-n2c(-c3ccccc3)c[n+]3c2CCC3)cc1,0.651µM,n[11.3 µM],n,1.03µM,n,u
COc1ccc(OC)c(/C=C/C(=O)OCC(=O)NCc2ccccc2)c1,n,n,n,n,u,n
CCN(CC(=O)NC1CCS(=O)(=O)C1)S(=O)(=O)c1cc([N+](=O)[O-])ccc1C (stereo not given),n,n,n,n,u,n
Cc1ccc2[nH]c(C)c(/C=N/Nc3nc4ccccc4s3)c2c1,u,n,n,n,11.2µM,n
CCCc1cc(=O)oc2cc(OCC(=O)N3CCN(C(=O)C4COc5ccccc5O4)CC3)ccc12 (stereo not given),5.8µM,n,n,u,n,n
COc1ccc(C2CC(=O)Oc3cc(OC)ccc32)cc1 (stereo not given),n,n,n,n,n,n
CC1(C(=O)N/N=C/c2ccc([N+](=O)[O-])o2)CC1(Br)Br (stereo not given),10.3µM,u,11.2µM,13µM,11.2µM,u
NC(c1csc(Nc2cc(NCCCO)ncn2)n1)c1ccccc1Cl (stereo not given),u,n,n,u,u,n
O=c1cc(CN2CCN(Cc3ccccc3)CC2)c2ccc(O)c(O)c2o1,14.6µM,n,n,10.3µM,n,x
COc1ccccc1-c1noc2c1C(=O)N(Cc1cn(-c3ccccc3OC)nn1)CC2,18.4µM,n,x,u,x,n
CCc1cccc(NC(=O)CCS(=O)(=O)c2ccc(Br)cc2)c1,29µM,x,n,23µM,n,x
COc1ccccc1C/C(N)=N/OC(=O)c1ccco1,n,n,n,21µM,n,n
COc1ccc2nc(/N=C\N(C)C)sc2c1,n,n,n,n,n,n
CC(C)(C)n1nnnc1CN1CCN(C(c2ccccc2)c2ccccc2)CC1,18.4µM,n,n,u,u,n
Cc1ccc(/C=C(\C#N)C(=O)Nc2cccc(Br)c2)o1,n,x,n,n,x,x
CCOC(=O)N1CCN(C(=O)CSc2nc(=O)n3ccc(C)cc3n2)CC1,n,n,n,u,n,n
CC(=O)N1CCc2cc(CNS(=O)(=O)c3ccc(Br)s3)ccc21,20.6µM,x,n,u,n,x
Nc1ccncc1N,n,u,n,n,n,n
SMILES,TDP1 cell noCPT,ATXN2 expr inh,HepG2 viability,TDP1 cell CPT,TGFb inhibitor,S2 tox
NNc1nc(-c2ccccc2)nc(-c2ccccc2)c1Br,8.2µM,x,n,u,n,n
Cc1c(C(=O)N/N=C/c2ccncc2)nnn1-c1nonc1N,n,n,n,n,n,n
COc1ccccc1Cc1c(-c2cccc(Cl)c2)nc2ccc(C)cn12,14.6µM,n,n,18.4µM,12.6µM,x
CCCc1nn2c(=O)cc(CSCC(=O)Nc3ccc(F)cc3)nc2s1,n,n,n,n,n,n
CCN(CC)S(=O)(=O)c1ccc(N2CCCCC2)c(NC(=O)C2CCN(C(=O)c3ccc(F)cc3)CC2)c1,23.1µM,n,n,u,n,n
O=C(COC(=O)c1ccccc1NCCO)Nc1cccc(S(=O)(=O)NC2=NCCCCC2)c1,n,n,n,n,n,n
COC(=O)c1cccc(C23CC4(C2)[C@H](CN(Cc2ccc(-c5ccccc5)cc2)[C@@H]4c2ccccc2)C3c2ccccc2)c1 (stereo not given in full),u,n,n,n,n,n
